# Rows were chosen to be rich in hits. Some 15% of all compounds tested hit in one or more screens of this group.
# HCV inhibitor = qHTS Assay for Inhibitors of Hepatitis C Virus (HCV); 340,000 tested, 3.4% active; Huh7.5.1 HCVcc-Cre infection, luciferase reporter, 44 h; Potency, µM (doses to about 41.8 µM), inactives show at the top dose activity change, negative = inhibition, actives largely listed as inhibitors; further: potency means the concentration at half of the fitted maximal effect; on the % scale 0 is the no-effect control and ±100 the full control effect
#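 Whole-lifecycle infectious HCVcc-Cre system; cells 1,000/well, compound then virus (~0.5 moi) added 4 h after plating, 44 h culture. Luciferase read 15 sec following 15 min substrate incubation, room temp.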
# HCMV inh = qHTS Assay for inhibitors of the human cytomegalovirus (HCMV). 410,000 tested, 4.5% active. activity change, negative = inhibition, % at 57.5 µM. HFF cells, HCMV-luciferase reporter, 72 h; hits give low values; in the data active means activity change below about -60%; inconclusive means no clear call, values can overlap the other calls; inactive means above about -39%; further: on the % scale 0 is the no-effect control and ±100 the full control effect
#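 Inhibition of viral replication was scored as loss of reporter luminescence in HFFs infected with HCMV-luciferase (MOI 1 PFU/cell) for 72 h; compounds tested at 2 doses, normalized to buffer and Salinomycin controls.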
# SARS PLP yeast = qHTS of Yeast-based Assay for SARS-CoV PLP; S. cerevisiae expressing SARS-CoV PLpro, growth rescue; Potency, µM (doses to about 32.9 µM), without a hit: at the top dose activity, positive = growth rescue, actives largely listed as activators; 330,000 tested, 0.19% active; AID 485353, 2010; calls by dose curve; further: potency means the concentration at half of the fitted maximal effect; 0% is about no effect; nearly all actives have a fitted effect of over 55% in size
# Pf growth 48h = Primary qHTS for delayed death inhibitors of the malarial parasite plastid, 48 hour incubation | Potency, µM (titrated, usually from 28.7 µM), inactives show at the top dose activity change, negative = inhibition, most hits filed as inhibitors | P. falciparum luciferase growth in erythrocytes, 48 h | 310,000 tested, 5.9% active; further: potency means the concentration at half of the fitted maximal effect; on the % scale 0 is the no-effect control and ±100 the full control effect
#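 Luminescence readout; reporter = integrated firefly luciferase in P. falciparum. RBC culture at 2% hematocrit, 0.1% parasitemia final, 37 C/5% CO2; decreased signal taken as growth inhibition.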
# Sm TGR inh = qHTS Assay for the Inhibitors of Schistosoma Mansoni Peroxiredoxins; Schistosoma mansoni thioredoxin glutathione reductase (TGR), Q962Y6; purified TGR, DTNB reduction, TNB absorbance 405 nm; Potency, µM (series often up to 114 µM), without a hit: at the highest dose activity change, negative = inhibition, usual class: inhibitors; 360,000 tested, 3% active; AID 485364, 2010; further: potency means the concentration at half of the fitted maximal effect; on the % scale 0 is the no-effect control and ±100 the full control effect; nearly all actives have a fitted effect of over 60% in size
#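 Kinetic colorimetric format: TGR-catalysed, NADPH-driven DTNB reduction monitored via TNB absorbance. Enzyme dispensed at 20 nM; compound exposure 15 min at room temperature before reaction start.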
# Pf growth 96h = Primary qHTS for delayed death inhibitors of the malarial parasite plastid, 96 hour incubation; P. falciparum luciferase reporter growth, 96 h; Potency, µM (highest dose often 28.7 µM), without a hit: at the highest dose activity change, negative = inhibition, usual class: inhibitors; AID 504834, 2011; 320,000 tested, 6.9% active; further: potency means the concentration at half of the fitted maximal effect; on the % scale 0 is the no-effect control and ±100 the full control effect
#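 96 h incubation, 37 C, 5% CO2, of luciferase-reporter P. falciparum-infected RBCs (2% hematocrit, 0.05% parasitemia final) with test compounds; endpoint luminescence.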
# * marks the source's active call; other numbers are inactive results; ? = inconclusive; . = no result shown; [ ] = remark or other dose. Unless noted, the call rests on the fitted dose curve; in most records, active means well fitted curve in the direction sought with a large enough effect; inconclusive means small, poorly fitted or top-dose-only effect, or another doubt; inactive means no such curve, though single readings can be large; an effect the other way counts as inactive or inconclusive.
SMILES,HCV inhibitor,HCMV inh,SARS PLP yeast,Pf growth 48h,Sm TGR inh,Pf growth 96h
O=C(Nc1cccc(Cl)c1)Nc1ccnc(-c2cccnc2)n1,?,?,1%,10µM*,.,-19%
Cc1ccc2[nH]c(=O)c3cc(C(=O)N(C)c4ccc(C)c(C)c4)sc3c2c1,-26%,-61*,3%,?,-4%,8.3µM*
O=C(N/N=C/c1ccc(O)cc1O)c1ccc(CN2C(=O)c3cccc4cccc2c34)cc1,?,-101*,6%,?,.,?
CCCc1cc(=O)[nH]c(Nc2cc(Cl)cc(Cl)c2)n1,.,-106*,.,.,11%,.
Cc1cccc(COc2ccc(S(=O)(=O)N3CCOCC3)cc2[N+](=O)[O-])c1,-7%,-39,-9%,?,-3%,?
Cc1c(/C=N/NC(=O)CNc2ccccc2)c2ccccn2c1C(=O)c1ccc(Cl)cc1,-42%,-30,5%,3.3µM*,-7%,3.3µM*
CCN(CC)CCNC(=O)c1c(C)oc2ncnc(N3CCOCC3)c12,.,22,.,.,5%,.
CC1(C)CC(=O)C2=C(C1)Nc1cc3c(cc1C2c1ccc(F)cc1)OCO3 (stereo unspecified),-20%,14,-11%,?,11%,5.2µM*
O=S(=O)(c1cccc(NC(=S)Nc2ccc(Br)cc2Cl)c1)N1CCOCC1,1%,-10,1%,?,14µM*,59%
COc1ccc(CCNC(=O)[C@H](C)NC(=O)N2CCn3c2nc2ccccc23)cc1OC,12%,13,1%,-25%,-11%,?
O=C(CNC(=O)c1ccccc1)OC(C(=O)Nc1cc(C(F)(F)F)ccc1Cl)c1ccccc1 (stereo unspecified),?,?,7%,.,9%,13µM*
O=C(Nc1nnc([C@H]2C[C@H](O)[C@@H](CO)O2)s1)NC1CCCCC1,.,10,.,.,.,.
O=C(CCN1C(=O)/C(=C/c2ccccc2F)SC1=S)Nc1ccccn1,18%,32,1%,46%,-4%,?
CN(C)CC1CCCCC1OC(=O)c1ccc(Cl)cc1Cl (stereo unspecified),?,-61*,-25%,10%,0%,14%
O=C(CNc1ccc(Br)cc1)Nc1cccc(S(=O)(=O)N2CCCC2)c1,?,-6,0%,-85%,4%,-51%
COc1ccc(C(C)C)cc1S(=O)(=O)Nc1ccccn1,9%,-25,-4%,12%,-3%,.
O=C(CC(=O)c1ccccc1)Nc1cc(C(F)(F)F)ccc1Cl,2%,?,21%,-20%,2%,39%
CN(C)c1ccc(/C=C/c2cccc[n+]2[O-])cc1,11%,135,0%,148%,1%,249%
CCOC(=O)C(=O)N=Nc1c(O)n(C)c2ccccc12,8%,-10,-1%,3%,0%,-1%
O=C(c1cccs1)[C@@H]1[C@@H]2C(=O)N(Cc3ccc4c(c3)OCO4)C(=O)[C@@H]2C2c3ccccc3C=CN21 (stereo partly specified),.,.,-6%,?,?,10µM*
CN1C(=O)C(n2ccc3ccccc32)c2cc(Cl)ccc21 (stereo unspecified),.,-6,.,.,.,.
COC(=O)CN(c1ccc(OC)c(OC)c1)S(C)(=O)=O,3%,33,1%,10%,-1%,?
O=C(Nc1cc(S(=O)(=O)N2CCOCC2)ccc1N1CCCC1)c1ccccc1C(F)(F)F,-4%,?,.,.,.,.
CC(C)C(c1nnnn1C1CCCCC1)N1CCc2ccccc2C1 (stereo unspecified),-15%,60,-3%,15µM*,0%,8%[5.75 µM]
COc1ccc(C2=NN(CC(=O)Nc3ccccc3C)C(=O)CC2)cc1,?,27,-3%,4.1µM*,5%,?
O=[N+]([O-])c1ccc(N2CCCC2)cc1NC(c1ccccc1)c1ccccc1,?,-20,6%,?,4%,?
Cc1sc(NC(=O)CN(Cc2ccc(F)cc2)C(=O)C(C)(C)C)c(C(N)=O)c1C,3%,-11,11%,-23%,-2%,7.4µM*
